± gives the uncertainty stated by the source.
Tested on: Candida albicans SNY425 biofilm
Test: biofilm OD600 with compound plus antifungal (OD600 (absorbance)); higher = more biofilm remaining
[1] = assay detail: disruption of 24-h mature biofilm (compound + antifungal for a second 24 h)
[2] = assay detail: sustained inhibition (compound + antifungal during 90-min adherence and 24-h growth)

SMILES | biofilm OD600 [1] | biofilm OD600 [2]
CN1C(=O)[C@]23CC4=CC=C[C@H](O)[C@H]4N2C(=O)[C@@]1(CO)SS3 [Gliotoxin] + CC[C@H](C)C[C@H](C)CCCCCCCCC(=O)N[C@H]1C[C@@H](O)[C@@H](NCCN)NC(=O)[C@@H]2[C@@H](O)CCN2C(=O)[C@H]([C@H](O)CCN)NC(=O)[C@H]([C@H](O)[C@@H](O)c2ccc(O)cc2)NC(=O)[C@@H]2C[C@@H](O)CN2C(=O)[C@H]([C@@H](C)O)NC1=O [caspofungin] (first compound 1 µM) | 0.217 ± 0.0081 | 0.0858 ± 0.0052
CN1C(=O)[C@]23CC4=CC=C[C@H](O)[C@H]4N2C(=O)[C@@]1(CO)SS3 [Gliotoxin] + OC(Cn1cncn1)(Cn1cncn1)c1ccc(F)cc1F [fluconazole] (first compound 1 µM) | 0.211 ± 0.0079 | 0.0782 ± 0.0052
NCCc1ccc(S(=O)(=O)F)cc1 + CC[C@H](C)C[C@H](C)CCCCCCCCC(=O)N[C@H]1C[C@@H](O)[C@@H](NCCN)NC(=O)[C@@H]2[C@@H](O)CCN2C(=O)[C@H]([C@H](O)CCN)NC(=O)[C@H]([C@H](O)[C@@H](O)c2ccc(O)cc2)NC(=O)[C@@H]2C[C@@H](O)CN2C(=O)[C@H]([C@@H](C)O)NC1=O [caspofungin] (first compound 4 µM) | 0.29 ± 0.0053 | 0.172 ± 0.0053
NCCc1ccc(S(=O)(=O)F)cc1 + C[C@@H]1[C@H](O)[C@@H](C)/C=C/C=C/C=C/C=C/C=C/C=C/C=C/[C@H](O[C@@H]2O[C@H](C)[C@@H](O)[C@H](N)[C@@H]2O)C[C@@H]2O[C@](O)(C[C@@H](O)C[C@@H](O)[C@H](O)CC[C@@H](O)C[C@@H](O)CC(=O)O[C@H]1C)C[C@H](O)[C@H]2C(=O)O [amphotericin B] (first compound 4 µM) | 0.303 ± 0.0047 | 0.184 ± 0.011
CN1C(=O)[C@]23CC4=CC=C[C@H](O)[C@H]4N2C(=O)[C@@]1(CO)SS3 [Gliotoxin] + C[C@@H]1[C@H](O)[C@@H](C)/C=C/C=C/C=C/C=C/C=C/C=C/C=C/[C@H](O[C@@H]2O[C@H](C)[C@@H](O)[C@H](N)[C@@H]2O)C[C@@H]2O[C@](O)(C[C@@H](O)C[C@@H](O)[C@H](O)CC[C@@H](O)C[C@@H](O)CC(=O)O[C@H]1C)C[C@H](O)[C@H]2C(=O)O [amphotericin B] (first compound 1 µM) | 0.226 ± 0.0062 | 0.0908 ± 0.0077
NCCc1ccc(S(=O)(=O)F)cc1 + OC(Cn1cncn1)(Cn1cncn1)c1ccc(F)cc1F [fluconazole] (first compound 4 µM) | 0.278 ± 0.0089 | 0.109 ± 0.0077

— the supplement of paper PMC7261846
